The supplement of paper PMC10338343
± gives the standard deviation.

Experiments:
[1] = test system: MILI (PIWIL2) piRISC loaded with L1MC piRNA (26 nt); assay: pre-steady-state target cleavage rate (min^-1); guide: L1MC piRNA 5'p-UAACUAAAUACUAUGCAAGCUGUAGG; higher = faster piRNA-guided slicing of the target
Procedure, shortened: (§1)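 In Cleave-'n-Seq, a transcribed, DNA-blocked target RNA library (0.1 nM) was combined with 1 nM active affinity-purified piRISC bearing one synthetic guide, with or without 500 nM GTSF1 partner protein. Reactions ran in HEPES–potassium acetate buffer at 33 °C for 0–8 or 0–960 min. Uncleaved targets were sequenced and normalised to depth and to weakly complementary targets, three trials were pooled, and k3 was capped at 0.0001 min^-1. The pre-steady-state cleavage rate was obtained by fitting a burst-and-steady-state model.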

[2] = test system: EfPiwi piRISC loaded with L1MC piRNA (26 nt); assay: pre-steady-state target cleavage rate (min^-1); auxiliary factor: 500 nM Ephydatia muelleri Gtsf1; guide: L1MC piRNA 5'p-UAACUAAAUACUAUGCAAGCUGUAGG; MIWI and MILI are mouse PIWI proteins and EfPiwi is from a freshwater sponge; tags in brackets are library labels; higher = faster piRNA-guided slicing of the target
Procedure, shortened: as §1

[3] = auxiliary factor: 500 nM mouse GTSF1
[4] = auxiliary factor: none (no GTSF1)

| Sequence | pre-steady-state target cleavage rate [1, 3] | pre-steady-state target cleavage rate [1, 4] | pre-steady-state target cleavage rate [2] |
| --- | --- | --- | --- |
| UCCUGGUACAGCUUGCUUAGUAUUUAGUAA | 0.244 ± 0.03 | 0.00308 ± 0.0025 | 0.00376 ± 0.0023 |
| UCCUGCAUCAGCUUGCAUAGUAUUUAGUUA | 0.322 ± 0.021 | 0.00843 ± 0.0023 | 0.0591 ± 0.011 |
| UCCUGGAUCAGUUUGCAUAGUAUUUAGUUA | 0.24 ± 0.02 | 0.0104 ± 0.0027 | 0.128 ± 0.021 |
| UCCUGCUACAGCUUGCCUAGUAUUUAGUUA | 0.222 ± 0.015 | 0.0074 ± 0.0022 | 0.00702 ± 0.0018 |
| UCCUGGAUCACCUUGCAUAGUAUUUAGUUA | 0.234 ± 0.023 | 0.00706 ± 0.0023 | 0.018 ± 0.0063 |
| UCCUGCUACAGCUAGCAUAGUUUUUAGUUA | 0.0836 ± 0.014 | 0.00345 ± 0.0024 | 0.00472 ± 0.0016 |
| UCCUGGAACAGGUUGCAUAGUAUUUAGUUA | 0.308 ± 0.018 | 0.0111 ± 0.0022 | 0.0388 ± 0.0088 |
| UCCUGCCACAGCUUGCAUAGUAUUUAGUUA | 0.331 ± 0.025 | 0.0105 ± 0.003 | 0.0631 ± 0.017 |
| UCCUGCUAAGCUUGCAUAGUAUUUAGUUA | 0.182 ± 0.018 | 0.00403 ± 0.0019 | 0.00771 ± 0.0024 |
| UCCUGGAUCAGCUAGCAUAGUAUUUAGUUA | 0.236 ± 0.012 | 0.00845 ± 0.0024 | 0.0313 ± 0.009 |
| UCCUGGAACAGACUUGCAUAGUAUUUAGUUA | 0.217 ± 0.014 | 0.00682 ± 0.0024 | 0.0135 ± 0.0042 |
| UCCUGCUACAGCUAGCAAAGUAUUUAGUUA | 0.137 ± 0.012 | 0.00463 ± 0.0024 | 0.0328 ± 0.0098 |
| UCCUGGAACAGGUUGCAUAGUAAUUAGUUA | 0.206 ± 0.017 | 0.0075 ± 0.0018 | 0.0061 ± 0.0024 |
| UCCUGGAUCAGCUUGCAUAGUAUUUAGGUA | 0.0936 ± 0.021 | 0.00336 ± 0.0026 | 0.00436 ± 0.002 |
| UCCUCCUACAGCUUGCAUAGUAUUUGGUUA | 0.279 ± 0.024 | 0.00706 ± 0.0026 | 0.00583 ± 0.0021 |
| UCCUCCUACAGCUUGCUUACUAUUUAGUUA | 0.089 ± 0.011 | 0.00298 ± 0.0026 | 0.0407 ± 0.015 |
| UCCUGGAUCAUGCUUGCAUAGUAUUUAGUUA | 0.18 ± 0.019 | 0.00983 ± 0.0024 | 0.0911 ± 0.025 |
| UCCUGGAUGAGACUUGCAUAGUAUUUAGUUA | 0.186 ± 0.021 | 0.00953 ± 0.0028 | 0.00434 ± 0.003 |
| UCCUCCUAGAGCUUGCAUUGUAUUUAGUUA | 0.213 ± 0.012 | 0.00709 ± 0.0021 | 0.018 ± 0.0048 |
| UCCUGGAACAGCUUGCAUGUAUUUAGUUA | 0.083 ± 0.014 | 0.00308 ± 0.0027 | 0.00314 ± 0.0027 |
| UCCUGGUUCAGCUUGCAAAGUAUUUAGUUA | 0.137 ± 0.018 | 0.0176 ± 0.0038 | 0.0681 ± 0.019 |
| UCCUGCUUCAGCUUGCAUAGUAUUAAGUUA | 0.13 ± 0.02 | 0.00279 ± 0.0026 | 0.00492 ± 0.0016 |
